Assay results from the supplement of paper PMC3334620.
In all, about 33,000 sequences were measured (“E-score (-0.5 to 0.5)”: median about -0.035, highest 2% from about 0.34 on). Many of the other results were omitted from the sample, so the highest values are more common in it than they were.

Each sequence was assayed against T1, Mot3 (UniProt P54785) (assay: PBM E-score (8-mer binding enrichment) (E-score (-0.5 to 0.5)); higher = stronger / more preferred TF binding). Conditions: protein concentration: 200 nM; construct: GST-full length.
T1 sequence: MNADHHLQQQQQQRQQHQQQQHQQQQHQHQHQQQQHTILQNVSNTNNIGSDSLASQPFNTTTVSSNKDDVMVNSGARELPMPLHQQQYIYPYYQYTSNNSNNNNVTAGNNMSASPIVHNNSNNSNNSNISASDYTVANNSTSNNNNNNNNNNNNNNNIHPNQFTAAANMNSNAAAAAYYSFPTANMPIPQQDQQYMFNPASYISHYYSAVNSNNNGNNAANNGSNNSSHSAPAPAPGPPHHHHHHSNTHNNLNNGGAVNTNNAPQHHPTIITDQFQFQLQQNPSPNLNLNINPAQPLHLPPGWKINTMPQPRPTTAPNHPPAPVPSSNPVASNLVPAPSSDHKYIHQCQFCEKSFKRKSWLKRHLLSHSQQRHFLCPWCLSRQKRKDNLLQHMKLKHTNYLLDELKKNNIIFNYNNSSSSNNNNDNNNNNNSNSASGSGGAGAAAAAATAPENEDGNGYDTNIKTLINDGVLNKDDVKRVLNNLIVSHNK
Method in brief: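 Universal all-10-mer Agilent arrays, fresh or stripped once, were converted to double-stranded form by primer extension. GST-tagged yeast transcription factors from PURExpress in vitro transcription/translation, full-length or DNA-binding domain only, were applied at about 100-200 nM and detected with fluorescent anti-GST. After masliner normalisation, the Universal PBM Analysis Suite scored each ungapped eight-base word together with its reverse complement by E-score.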

Sequence	PBM E-score
GGGGGGAA	-0.375
AAGTTCCC	-0.309
GCGAGGCA	0.148
GAAAGGGA	0.0421
ATCAACAT	0.339
CTCAGGAA	0.335
CTAGGCGA	-0.178
AACATGTG	0.278
GATTTCGC	0.167
ACTGTAAT	0.169
CGACATAA	0.0835
GAAGGCAA	0.489
CACAGGGG	0.118
CGAGGCAA	0.318
GTAAGGGA	0.145
AAGAGGCA	0.391
ACACTGGC	0.00843
AGTTAGAG	-0.21
ATTTACGC	0.239
AGGTAAAT	0.318
AGGAAAAT	0.416
ACCGGTGA	-0.16

Sequence	PBM E-score
GGAAGGAC	-0.122
ACCTCTTG	-0.0648
TACTGAGA	-0.0385
CAGGGATG	0.034
ATCACACA	0.143
CTGCTGAC	0.0167
CTCGAGAG	-0.177
CTCGCCAA	-0.0783
AATTGCCG	-0.145
ACCAGCCA	-0.131
CGCACCTC	-0.0771
ATACACCA	0.129
TAGCACGA	-0.0559
CCTGAACA	0.23
ATTACAAA	0.347
GAAAGGCC	-0.0302
GCATTTGA	0.0576
TAGGTATA	-0.0008
AGTCAGTG	-0.157
ATTTAACC	0.0628
AAGATCTC	-0.0117
AGCCTAAA	0.178

Sequence	PBM E-score
CACGCGCC	0.181
ACCTTGCT	-0.0444
CTGAACAG	-0.0714
ACGCACTG	0.00111
ACTCTACA	0.174
GTGGCGCA	-0.0264
CCTGCATA	0.126
CTAGACAC	0.0958
ATAAAGGC	0.186
GGGCATCA	-0.23
TCAACCAA	0.0249
ATGAATGG	-0.0783
TGCCTAAA	0.476
GACAGGTA	0.25
AGAGAGAG	-0.326
ACCAGGCT	-0.06
ATATTGGA	0.0164
AACACGAA	0.33
CACAGGTA	0.352
CGTGTTTA	0.346
ACGGTGCC	0.343
GCTAAATA	0.0782

Sequence	PBM E-score
AATGTAAT	0.377
CAGTGTAC	0.0758
AAGCCACT	-0.172
AGAAGGAT	0.0925
GATTAGCA	-0.0223
AAAGGAAA	0.442
TAGCCAGA	-0.0655
CACTAGTG	-0.12
AACAGAAT	0.0192
AAAGGAAC	0.456
CGTTCCTA	0.455
GGAAGTAC	-0.139
AACACATA	0.312
AGTAGGAA	0.403
AGGCAACA	0.482
CCTAGAAA	0.0447
AACTACCG	-0.0555
CGGTACCC	-0.277
ACCAAATC	-0.166
CACTTTTA	0.117
